Sampled rows, rich in hits. Any-hit rate of the full collection: about 2.2%.
GLP1R inv ag: qHTS of GLP-1 Receptor Inverse Agonists (Inhibition Mode); Glucagon-like peptide 1 receptor (Homo sapiens), P43220; HEK293 GLP-1R CRE-luciferase, luminescence, 24 h; GLP-1R form is constitutively active; Potency, µM (doses to about 38.3 µM), for the others: at the highest dose activity change, negative = inhibition, usual class: inhibitors; hit rate 1.6% among 410,000; further: potency means the concentration at half of the fitted maximal effect; on the % scale 0 is the no-effect control and ±100 the full control effect; nearly all actives have a fitted effect of over 55% in size
Target sequence (P43220 whole entry, looked up): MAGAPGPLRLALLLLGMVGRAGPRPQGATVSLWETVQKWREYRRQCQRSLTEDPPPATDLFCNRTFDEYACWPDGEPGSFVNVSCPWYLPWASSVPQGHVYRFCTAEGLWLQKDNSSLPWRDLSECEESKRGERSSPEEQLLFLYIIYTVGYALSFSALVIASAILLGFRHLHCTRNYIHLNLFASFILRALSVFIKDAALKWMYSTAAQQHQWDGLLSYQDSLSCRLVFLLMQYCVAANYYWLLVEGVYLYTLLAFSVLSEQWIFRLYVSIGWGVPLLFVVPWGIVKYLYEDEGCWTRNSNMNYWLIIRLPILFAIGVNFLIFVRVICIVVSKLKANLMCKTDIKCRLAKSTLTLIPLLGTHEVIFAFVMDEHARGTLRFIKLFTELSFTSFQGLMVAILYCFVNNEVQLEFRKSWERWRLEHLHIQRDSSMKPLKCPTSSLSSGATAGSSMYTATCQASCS
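GLP-1R inverse agonism mode: basal reporter luminescence in engineered HEK293 cells measured after one day of compound exposure at 37 deg C, with a 12 min room-temperature detection step.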
HEK293 tox: qHTS of GLP-1 Receptor Inverse Agonists: Cytotox Screen; HEK293 cAMP-luciferase reporter cells, luminescence, 24 h; Potency, µM (highest dose often 38.3 µM), for the others: at the top dose activity change, negative = inhibition, most hits filed as inhibitors; hit rate 0.13% among 410,000;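 further: loss of luciferase light is scored as toxicity; potency means the concentration at half of the fitted maximal effect; on the % scale 0 is the no-effect control and ±100 the full control effect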
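1536-well qHTS counterscreen of the MLSMR; 200 cells/uL, 12 h pre-incubation, 23 nL cpd, 24 h at 37 deg C 5% CO2, luciferase detection reagent, 12 min RT, luminescence. Inhibition = undesired.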
GLP-1R agonist: qHTS of GLP-1 Receptor Agonists. Glucagon-like peptide 1 receptor (Homo sapiens), P43220. HEK293 GLP-1R CRE-luciferase, luminescence, 4-6 h; cells express a hypersensitive GLP-1R form. Potency, µM (highest dose often 45.6 µM), without a hit: at the top dose activation, most hits filed as activators. hit rate 0.007% among 380,000; further: potency means the concentration at half of the fitted maximal effect; % of control where 0% means no effect
uPA generation: qHTS for Inhibitors of Cell Surface uPA Generation; cell surface uPA generation assay, qHTS; hit rate 0.31% among 330,000; Potency, µM (top dose mostly 38.3 µM), for inactives: at the highest dose activity change, negative = inhibition, actives largely listed as inhibitors; active means well fitted inhibition curve with a large enough effect; inconclusive means small, poorly fitted or top-dose-only effect; inactive means no such curve, though single readings can be large or run the other way; tested in mouse RAW 264.7 cells; further: potency means the concentration at half of the fitted maximal effect; on the % scale 0 is the no-effect control and ±100 the full control effect; nearly all actives have a fitted effect of over 55% in size
CCT modulator: High-Throughput Screening for Modulators of Cytosolic Chaperonin Activity; AID 651819, 2012; purified chaperonin ATPase assay, HTRF ADP detection, 30 min; activity change, % (no concentration beside the values), hits read low; hit rate 0.3% among 360,000; in the data active means activity change below about -30%; further: on the % scale 0 is the no-effect control and ±100 the full control effect
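First, chaperonin was dispensed at 40 nM or 20 nM final depending on batch activity. Next, compounds were pinned at 76 uM and ATP added at 10 uM. After 30 min at 37 °C, ADP detection reagents ran 30 min at ambient temperature.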
MmCpn inh: Inhibitors of TCP-1 ring complex (TRiC) of Methanococcus maripaludis (MmCpn): qHTS. Chaperonin Mm-Cpn (Methanococcus maripaludis). purified Mm-Cpn ATPase, ADP Transcreener TR-FRET. Potency, µM (titrated, usually from 76.9 µM), for inactives: at the highest dose activity, negative = inhibition, hits mostly inhibitors. hit rate 0.031% among 330,000. AID 504842, 2011; further: potency means the concentration at half of the fitted maximal effect; on the % scale 0 is the no-effect control and ±100 the full control effect; nearly all actives have a fitted effect of over 80% in size
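TR-FRET (320 nm excitation; 590 and 665 nm emission) reports ADP made from 10 uM ATP by 25 nM enzyme; compounds were preincubated 10 min, reaction run 30 min, both at 37°C.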
The depositor's hits bear a star; ? = inconclusive; . = no result shown. Unless noted, the call rests on the fitted dose curve; in most records, active means well fitted curve in the direction sought with a large enough effect; inconclusive means small, poorly fitted or top-dose-only effect, or another doubt; inactive means no such curve, though single readings can be large; an effect the other way counts as inactive or inconclusive.

SMILES	GLP1R inv ag	HEK293 tox	GLP-1R agonist	uPA generation	CCT modulator	MmCpn inh
COc1ccccc1NC(=O)CSc1oc(-c2ccccc2)nc1S(=O)(=O)c1ccccc1	?	-7.8%	.	.	.	.
CCOC(=O)/C(=N/Nc1ccc(Br)cc1)N1CC(C)OC(C)C1 (centres undefined)	2.51µM*	-3.2%	13.9%	-1.0%	-2.7	.
C=CCn1cc(CN2CCC(C(=O)Nc3ccc(Oc4cccnc4)cc3)CC2)c(C)n1	-23.3%	-3.1%	-2.4%	4.0%	-31.3*	-0.8%
COc1cc(NC(=O)CCc2nc3cccnc3n2Cc2cccs2)cc(OC)c1OC	14.4%	6.7%	.	.	.	.
COc1ccc(-c2c(-c3ccccc3OC)sc3ccccc23)cc1OC	?	6.0%	5.2%	-15.1%	1.6	35.5µM*
O=C(CSc1ncccn1)N1CCCCCC1	14.2%	-6.0%	-0.4%	-8.8%	0.8	9.8%
CCc1nc(SC)ncc1C(=O)N1CCN(c2cc(C)ccc2C)CC1	?	31.1%	.	.	.	.
C/C(=N\N1C(=O)c2ccccc2NC1c1ccco1)c1ccccc1O (centres undefined)	?	-24.6%	9.7%	7.94µM*	0.9	-12.1%
COc1ccc(NC(=O)Cn2c(=O)n(-c3ccc(Cl)cc3)c(=O)c3c(C)c(C(=O)N(C)C)sc32)cc1Cl	6.0%	0.1%	.	.	.	.
Fc1ccc(C2c3[nH]c4ccccc4c3CCN2Cc2cccn2-c2ncccn2)cc1 (centres undefined)	11.2µM*	-22.1%	3.3%	0.7%	-0.3	-1.1%
CC1=NN(C(=O)CSCc2ccccc2)C(O)(c2ccc(F)cc2)C1 (centres undefined)	7.94µM*	-3.9%	13.6%	-0.7%	-0.4	1.0%
CCOC(=O)C1=C(c2ccccc2)N=c2s/c(=C\c3cccc(O)c3)c(=O)n2C1c1cccs1 (centres undefined)	11.2µM*	-10.4%	-1.2%	-11.6%	-0.5	-8.3%
Cc1ccc(NC(=O)c2ccc(NC(=O)N3CCSc4ncccc43)cc2)c(Cl)c1	-16.3%	-7.4%	.	.	.	.
COc1ccc(-c2nc(-c3ccccc3)c(-c3cc([N+](=O)[O-])ccc3C)[nH]2)cc1OC	5.62µM*	-4.1%	5.4%	-11.0%	0.0	-0.1%
COc1ccc([C@H]2CC(=O)C=C(c3cc(C)ccc3OC)C2)cc1	-8.3%	0.7%	19.4%	10µM*	-10.2	-1.1%
NC(Cc1ccc(C(F)(F)F)cc1)c1csc(NC(=O)Nc2ccccc2Cc2ccccc2)n1 (centres undefined)	?	?	-23.6%	.	-0.3	.
COc1ccccc1NC(=O)Cc1csc(NC(=S)Nc2ccc(C)cc2)n1	-14.8%	3.16µM*	0.5%	.	-0.8	-3.5%
CC(C)CCn1c(-c2nonc2N)nc2ccccc21	2.24µM*	-14.5%	0.9%	-2.4%	-0.1	0.9%
CN(C)C(=O)CSc1cccc2cccnc12	2.82µM*	2.51µM*	-31.6%	-14.5%	-4.5	-0.4%
CCN1C(=O)c2ccccc2S(=O)c2ccc(C(=O)N3CCN(c4ccc(F)cc4)CC3)cc21 (centres undefined)	9.6%	8.4%	-0.5%	.	.	.
Cc1ccc2c(c1)c1c3n2CCN(C(=O)c2ccc(C(F)(F)F)cc2)C3CCC1 (centres undefined)	3.7%	-2.8%	4.0%	.	.	.
CNC(=O)CSc1nnc(NC(=O)Nc2ccccc2)s1	18.8%	-4.6%	.	.	.	.
Cc1ccc(OCc2nnc(SCC(=O)c3cccs3)n2-c2ccccc2)cc1C	10µM*	-4.6%	15.0%	0.1%	-7.5	1.7%
Fc1ccc(NC(=S)NC2CCN(Cc3ccccc3)CC2)cc1	?	-49.1%	2.4%	10.2%	-1.8	0.1%
COCCNC(=O)c1ccc(-n2c(-c3ccccc3)cc3c2CCCCC3)cc1	-5.7%	-6.4%	.	.	.	.
SMILES	GLP1R inv ag	HEK293 tox	GLP-1R agonist	uPA generation	CCT modulator	MmCpn inh
CC(=O)Oc1ccc(N(C(C)=O)S(=O)(=O)c2ccc(C)cc2C)c2ccccc12	0.9%	-10.7%	5.6%	10µM*	-2.0	0.3%
COc1ccc(N(CC(=O)NCc2ccc(F)cc2)S(=O)(=O)c2c(C)noc2C)cc1	?	-0.1%	14.6%	2.9%	1.9	-5.4%
COc1ccccc1NC(=O)C1=C(C)Nc2c(C(=O)Nc3ccc(C)cc3)cnn2C1c1cccc(OC)c1OC (centres undefined)	-7.9%	3.3%	.	.	.	.
O=C(CSc1nnc(-c2ccncc2)o1)Nc1cc(F)ccc1F	-7.2%	14.4%	-8.7%	2.4%	-118.9*	0.1%
COCCN1CCC(CNCc2cn[nH]c2-c2ccc(C)c(C)c2)C1 (centres undefined)	?	-17.5%	16.1%	-5.4%	-0.3	-4.6%
CC(NC(=O)Cn1ccc2cc(S(=O)(=O)N3CCCCCC3)ccc21)c1ccccc1 (centres undefined)	?	-15.9%	.	.	.	.
CCOC(=O)N1CCN(CC(=O)Nc2cccc(Br)c2)CC1	-0.7%	-10.7%	10.6%	2.6%	1.9	-0.1%
CC(=O)O[C@H]1C2OC(=O)C(C)=C2[C@@H]2OC(=O)[C@]3(CCC4OC41C)OC23 (some centres undefined)	6.4%	-14.5%	-4.6%	7.08µM*	-2.0	-1.2%
Cc1ccc(C(=O)NCCOC23CC4CC(CC(C4)C2)C3)cc1	?	-2.3%	3.0%	-2.6%	-0.6	1.2%
O=C1CN(CC(=O)Nc2cccc(Cl)c2Cl)c2ccccc2N1	10µM*	0.8%	9.2%	-87.1%	-2.9	1.1%
Cc1cc(N/N=C/c2cccc([N+](=O)[O-])c2)nc(-n2nc(C)cc2C)n1	?	?	13.5%	7.0%	-1.6	-0.2%
CC(C)c1ccccc1-n1c(SCC(=O)N2CCc3ccccc3C2)nc2ccccc2c1=O	10µM*	6.0%	13.8%	?	-0.8	-3.2%
CCOc1ccccc1NC(=O)Nc1cc(C(=O)NCc2ccc(C)cc2)ccc1N1CCCC1	0.5%	-10.2%	.	.	.	.
CN1CCN(CCc2nc3cc(NC(=O)COc4ccc(Cl)cc4)ccc3n2C)CC1	10µM*	-24.8%	3.6%	-7.7%	-1.1	-0.9%
CC(=O)Oc1ccc(N(C(C)=O)S(=O)(=O)c2ccccc2)c2ccccc12	-0.7%	-12.2%	3.1%	.	1.6	.
CC(NCc1cccc(OCc2ccccc2)c1)C(O)c1ccccc1 (centres undefined)	8.91µM*	?	21.7%	-13.3%	2.3	0.5%
S=C(Nc1ccc(Cl)cc1)NC1CC2CCCC(C1)N2C1CC1 (centres undefined)	?	-13.3%	-2.3%	-6.4%	0.8	0.7%
O=C(Nc1ccccc1)C(=O)Nc1ccccn1	?	0.5%	-0.5%	?	-1.1	-0.2%

High-throughput results from PubChem.
